Reference: PubChem BioAssay (NCI)
This is part of a sample that, as a whole, favours compounds with a hit. Of some 83,000 tested, about 20% had one in any assay.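 Cell lines were cultured in 96-well plates, exposed to a single compound concentration, and assessed for percent growth 48 hours later.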 A number with no mark means an inactive call. The source made the active and inactive calls. How the source made its calls: active means growth percent below 10; inactive means the rest.

The compounds below were run on MDA-MB-468 breast (assay: NCI-60 one-dose screen, 48 h (100 = growth as untreated, 0 = no growth, -100 = all killed)). Conditions: 10 µM unless noted.
`COc1cc(C2CC(c3cccc(Nc4ccncc4)c3)=Nc3c(N)ncnc3N2)cc(OC)c1OC` (stereo not given) was tested, and the growth was 47.6%. In the case of `O=C(NCCNc1nccc(-c2c(-c3cccc(O)c3)nc3sccn23)n1)Nc1cccc(C(F)(F)F)c1`, the growth was -40.6% (active). In the case of `Clc1ccc(/C=N/Nc2nc3ccccc3s2)c(Cl)c1`, the growth was 89.3%. `CN=C1C=CC(=C(c2ccc(N(C)C)cc2)c2ccc(N(C)C)cc2)C=C1` was tested, and the growth was -47.5% (active). For `CN1CCN(c2ccc(NC3=C(Cl)C(=O)c4ncccc4C3=O)cc2C(F)(F)F)CC1`, the growth was -79.2% (active). Compound `O=C1OC(=O)C2C1CC=CC2c1ccccc1` (stereo not given) has a growth of 93.3%. Work on `CC(C)CCOC(=O)c1ccccc1` yielded a growth of 115%. With `C[C@@H]1C(=O)N(C[C@H](Cc2ccccc2)NC(=O)OCc2ccccc2)[C@]1(Cc1ccccc1)C(=O)OC(C)(C)C` the growth was 46.7%. `Cc1nc2scc(-c3ccc(Cl)cc3)n2c(=O)c1CCN1CCOCC1` gave a growth of 112%. `Nc1ccccc1SC1CC(=O)N(c2ccc(I)cc2)C1=O` (stereo not given) gave a growth of 121%. In the case of `COc1c(Cl)cc(Cl)c2ccc(C=C3C(=O)NC(=S)NC3=O)nc12`, the growth was 108%. `COC(=O)[C@H](Cc1cn(C)cn1)NC(=O)[C@H](Cc1c[nH]c2ccccc12)NC(=O)Nc1cc(C(F)(F)F)cc(C(F)(F)F)c1` was tested, and the growth was -75.7% [100 µM] (active). `COc1ccc(Cc2nn(CC(=O)N/N=C/c3ccc(Cl)cc3)c(=O)c3c(C)noc23)cc1` gave a growth of 80.4%. Work on `Cc1cc(N(CCCNc2ccnc3cc(Cl)ccc23)Cc2ccccn2)nc(N2CCCC2)n1` yielded a growth of 88.3%. In the case of `CCCCN(C=S)CCCC`, the growth was 101%. With `Cc1ccc2c(C)c3c(ccc4ccccc43)c[n+]2c1` the growth was -42.1% (active). `COc1ccc2[nH]cc(-c3nc(-c4c[nH]c5c(Cl)nccc45)cs3)c2c1` was tested, and the growth was 34.1%. In the case of `CSc1nc(C)c(C(=O)CCN2CCN(c3ccccn3)CC2)s1`, the growth was 87.1%. `COc1ccc2[nH]cc(C(c3ccc(Cl)cc3)N3CCCC3)c2c1` (stereo not given) gave a growth of 84%. `CCN(CC)CCC(CNc1ccnc2cc(Cl)ccc12)c1ccccc1` (stereo not given) was tested, and the growth was -35.6% (active). `C[C@]12O[C@H]1[C@H](O)c1c(cc(O)c3c1C(=O)c1cccc(O)c1-3)C2=O` was tested, and the growth was 83.3%. `N#CCCN1C/C(=C/c2ccccc2)C(=O)/C(=C/c2ccccc2)C1` gave a growth of 11.7%. `CC[C@H](Nc1cc(C)nc(N)n1)c1nc2cccc(NCc3ccc(C(=O)NO)cc3)c2c(=O)n1-c1ccccc1` was tested, and the growth was -10.6% (active). With `C=C(C)[C@@H]1CC[C@]2(C(=O)O)CC[C@]3(C)[C@H](CC[C@@H]4[C@@]5(C)C/C(=C/c6ccco6)C(=O)C(C)(C)[C@@H]5CC[C@]43C)[C@@H]12` the growth was -27.1% [100 µM] (active). With `O=c1cc(-c2ccccc2)[nH]c2c1CCCC2` the growth was 39.9%. For `COc1ccc(-c2nn(-c3cccc(Cl)c3)cc2-c2cc(-c3cccs3)[nH]c(=S)n2)cc1`, the growth was 67.8%. Work on `O=C(/C=C/C=C/c1csc(Br)n1)NO` yielded a growth of 99.7%. Work on `C=CCn1c(SCC(=O)Nc2ccc(C(=O)/C=C/c3ccc(Cl)cc3)cc2)nnc1-c1ccccc1` yielded a growth of 101%. `C=C(C)[C@@H]1CCC[C@]2(C(=O)N3CCN(C)CC3)CC[C@]3(C)[C@@H](CC[C@@H]4[C@@]5(C)CC/C(=N\NC(=O)c6ccncc6)C(C)(C)[C@@H]5CC[C@]43C)[C@@H]12` was tested, and the growth was 113%. `O=C(CCCCCCN1CC(=O)N2[C@@H](c3ccccc3)c3[nH]c4ccccc4c3C[C@H]2C1=O)NO` showed a growth of 53.7%. With `CCN(CC)c1ccc(CNc2cc(C)nc3ccc(OC)cc23)cc1` the growth was 2.98% (active). In the case of `NC(=O)c1ccc(C2C3=C(CCCC3=O)OC3=C2C(=O)c2ccccc2C3=O)cc1` (stereo not given), the growth was -30.6% (active). `CCCCCCCCCCCCSC1=C(Cl)C(=O)C(OC)=C(OC)C1=O` showed a growth of 20.9%. For `O=[N+]([O-])c1cnc(Sc2ccncn2)s1`, the growth was -63.7% (active). For `Oc1ccc(Cl)cc1Cc1cc(Cl)cc(Cl)c1O`, the growth was 18.4%. In the case of `O=C1CC(c2nc3ccccc3[nH]2)CN1C1CCCCC1` (stereo not given), the growth was 110%. `CN1CCN(c2ccc(-c3cc4c(Nc5ccc(F)c(Cl)c5)ncnn4c3)cn2)CC1` showed a growth of 70.1%. For `O=C(c1ccccc1)N1N=C(c2ccc(-n3ccc(C(F)(F)F)n3)cc2)CC1c1ccc[nH]1` (stereo not given), the growth was 86%. With `COc1ccc(C(=O)OC2C(OC3C(O)COC(O[C@H]4C[C@H]5[C@@H]6CC=C7C[C@@H](O)CC[C@]7(C)[C@H]6CC[C@]5(C)[C@H]4[C@H](C)C(=O)CCC(C)C)C3OC(N)=O)OCC(O)C2O)cc1` (stereo not given in full) the growth was -24.5% (active). In the case of `Cn1cc(-c2noc(-c3cn(C)c4ncc(F)cc34)n2)c2cc(Cl)ccc21`, the growth was 52.9%.
